Measured values: ChEMBL document CHEMBL1201862, “PubChem BioAssay data set” (2004)
Among all 350,000 compounds or so, about 700 (0.2%) were called active. The rule behind the calls is not given here. Only a selection was taken, and actives are over-represented in it overall.

These molecules were tested against RecQ-like DNA helicase BLM (Homo sapiens) (UniProt P54132) (assay: qHTS Assay for Inhibitors of Bloom's syndrome helicase (BLM).).
RecQ-like DNA helicase BLM (Homo sapiens), sequence (P54132 whole entry): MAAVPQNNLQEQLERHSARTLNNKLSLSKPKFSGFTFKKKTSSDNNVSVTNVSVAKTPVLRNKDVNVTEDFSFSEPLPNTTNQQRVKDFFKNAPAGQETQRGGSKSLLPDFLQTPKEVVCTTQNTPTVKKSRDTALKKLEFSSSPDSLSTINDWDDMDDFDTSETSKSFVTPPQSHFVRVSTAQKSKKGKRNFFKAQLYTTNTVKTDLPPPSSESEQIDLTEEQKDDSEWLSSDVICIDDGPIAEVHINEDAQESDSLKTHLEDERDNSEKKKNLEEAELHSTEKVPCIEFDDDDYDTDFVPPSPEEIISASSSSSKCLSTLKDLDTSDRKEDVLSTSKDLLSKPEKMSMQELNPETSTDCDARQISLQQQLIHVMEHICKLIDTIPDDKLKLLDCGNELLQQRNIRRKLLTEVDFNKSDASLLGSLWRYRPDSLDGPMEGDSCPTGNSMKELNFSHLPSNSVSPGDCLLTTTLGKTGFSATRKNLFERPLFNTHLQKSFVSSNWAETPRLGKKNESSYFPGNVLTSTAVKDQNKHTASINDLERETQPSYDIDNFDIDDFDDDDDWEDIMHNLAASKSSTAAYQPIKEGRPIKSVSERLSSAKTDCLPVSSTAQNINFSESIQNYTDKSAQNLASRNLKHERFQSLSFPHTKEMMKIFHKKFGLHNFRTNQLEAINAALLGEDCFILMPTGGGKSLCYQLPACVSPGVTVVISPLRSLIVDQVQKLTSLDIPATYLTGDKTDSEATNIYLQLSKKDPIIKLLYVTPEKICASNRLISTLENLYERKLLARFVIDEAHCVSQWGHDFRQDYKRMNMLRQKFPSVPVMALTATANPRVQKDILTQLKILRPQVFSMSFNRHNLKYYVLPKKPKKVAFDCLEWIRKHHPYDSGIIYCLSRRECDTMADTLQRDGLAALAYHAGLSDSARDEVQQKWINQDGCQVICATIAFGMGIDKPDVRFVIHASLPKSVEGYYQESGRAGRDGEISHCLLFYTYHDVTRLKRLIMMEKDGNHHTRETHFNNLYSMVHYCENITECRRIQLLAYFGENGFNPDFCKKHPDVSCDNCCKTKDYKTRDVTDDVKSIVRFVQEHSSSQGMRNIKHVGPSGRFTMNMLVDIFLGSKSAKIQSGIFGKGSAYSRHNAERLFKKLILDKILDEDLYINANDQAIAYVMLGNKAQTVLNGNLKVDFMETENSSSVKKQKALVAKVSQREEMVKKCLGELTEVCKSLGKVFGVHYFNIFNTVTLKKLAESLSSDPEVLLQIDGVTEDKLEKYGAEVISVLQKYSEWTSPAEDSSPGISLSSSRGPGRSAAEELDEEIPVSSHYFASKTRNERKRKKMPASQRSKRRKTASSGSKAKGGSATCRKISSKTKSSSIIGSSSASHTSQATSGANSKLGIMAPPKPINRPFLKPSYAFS
Format: functional
For `N[C@H](Cc1ccc(O)c(O)c1)C(=O)O`, the Potency was 28.2 µM (active).
